High-throughput results from PubChem.
Hits are enriched below; roughly 5.5% of the tested compounds scored in any of these assays.
FBPA coupling cs – inhibits coupling enzyme system, counter-screen for aldolase hits; coupling enzyme system counterscreen, AmpLite Red fluorescence; activity change, negative = inhibition, % at 58.2 µM, hits read low; 290,000 compounds, 0.67% hits; AID 2472; in the data active = activity change below about -30%
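Activity here indicates interference with the coupling reaction, not aldolase inhibition. Compounds at 57.5 uM final met coupling enzymes for 10 min at RT; substrate and AmpLite Red detection followed, with a 525/598 nm fluorescence read after 20 min.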
Giardia kill – Giardia lamblia killing; 340,000 compounds, 0.15% hits; Giardia lamblia trophozoite viability; activity change, % at 7.66 µM, hits read low; in the data active = activity change below about -80%; inconclusive = between about -30% and that limit;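 note: parasites exposed to compound for two days anaerobically before the ATP read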
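Viability, read as ATP luminescence: trophozoites at 100 cells/well, compound added, 48 hrs anaerobic at 37 deg C, then 15-30 min room-temperature development before reading.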
ELG1 DNA repair – inhibitors of ELG1-dependent DNA repair in HEK293T cells; HEK293T ELG1-luciferase reporter, luminescence, 16 h; DNA damage induced by 5-fluorouridine; Potency, µM (top dose mostly 46.1 µM), inactives show at the highest dose activity change, negative = inhibition, actives largely listed as inhibitors; 330,000 compounds, 2.3% hits; AID 504467; note: potency is the fitted concentration of half-maximal effect; nearly all actives have a fitted effect of over 55% in size
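Step one: seed 2,000 cells per well. Step two: pin-transfer compound or DMSO alongside 5-fluorouridine. Step three: incubate 16 hr, 37 °C, 5% CO2. Step four: add ONE-Glo, wait 30 min, read luminescence.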
Sfp PPTase inh – inhibitors of Bacillus subtilis Sfp phosphopantetheinyl transferase; Biochemical Sfp PPTase activity, qHTS; AID 1490; Potency, µM, without a hit: largest response in the series, negative = inhibition, usual class: inhibitors; Q9F4F7; 310,000 compounds, 3.5% hits;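 note: the enzyme is Sfp with the accession as filed and its product quenches rhodamine fluorescence; potency is the fitted concentration of half-maximal effect; 0% = enzyme reaction without inhibitor and -100% = no enzyme wells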
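Reaction rates are the 30-min fluorescence difference (ex 525, em 598 nm) in wells containing 15 nM Sfp, 5 uM rhodamine-CoA and 12.5 uM BHQ-2-YbbR at pH 7.6 with 10 mM MgCl2.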
Numbers without * were called inactive; ? = inconclusive; . = no result shown. Unless noted, calls come from the whole dose curve; as a rule, active = well fitted curve in the direction sought with a large enough effect; inconclusive = small, poorly fitted or top-dose-only effect, or another doubt; inactive = no such curve, though single readings can be large; an effect the other way counts as inactive or inconclusive. Unless noted, % is set by controls: 0 for no effect and ±100 for the full control effect.

SMILES	FBPA coupling cs	Giardia kill	ELG1 DNA repair	Sfp PPTase inh
COC(=O)C1(Cc2ccc(O)c(CC3OC3(C)C)c2)OC(=O)C(O)=C1c1ccc(O)cc1 (stereo not given)	1	0	27%	79µM*
CCN(c1ccccc1)S(=O)(=O)c1ccc(NC(=S)NC(=O)c2cccs2)cc1	1	-8	13µM*	?
C=CC[C@@H]1C=C[C@H](O/N=C(\C)CCN2CCc3nc(CC)c(CC)cc3C2)[C@H](CO)O1	-6	.	.	-11%
S=C(NCCCN1CCOCC1)N1CCN(c2nc(-c3ccccc3)cs2)CC1	-1	-9	?	45µM*
COc1ccc(CCN2CC(C(=O)Nc3ccccc3F)CC2=O)cc1OC (stereo not given)	.	10	?	.
COCCn1c(SCC(=O)c2ccc3c(c2)OCCO3)nnc1C(C)C	1	-22	?	?
COc1ccc(-c2cc3c(=O)n(CC(=O)N4CCCC4)ncn3n2)cc1	.	-8	?	8%
O=C(COc1ccccc1-c1ccccc1)NCc1ccco1	6	-16	?	89µM*
CC1CC[C@@]2(OC1)OC1CC3C4CC[C@H]5CC(O)CC[C@@]5(C)C4CC[C@]3(C)C1C2C (stereo not given in full)	3	.	.	27%
CN(CC(=O)Nc1ccc(F)c(F)c1F)C(=O)C1COc2ccccc2O1 (stereo not given)	.	17	9%	.
O=C(c1cnn2c(C(F)(F)F)cc(-c3cccs3)nc12)N1CCN(C(c2ccccc2)c2ccccc2)CC1	-1	29	5.8µM*	5%
O=C(NNC(=O)c1cc2ccccc2oc1=O)c1ccccc1	3	-3	?	50µM*
CC(C)[C@H]1C(=O)Nc2ccccc2N1C(=O)N[C@@H](Cc1ccccc1)C(=O)N[C@@H](Cc1ccccc1)C(=O)O	0	11	18%	5%
O=C(NCc1ccco1)NC(=O)c1csc([N+](=O)[O-])c1	0	-82*	5%	-9%
CC(=O)c1ccc(N2CCN(C(=O)c3cc4c(-c5ccccc5F)nn(C)c4s3)CC2)cc1	-1	-5	18µM*	9%
Cc1cccc(OCc2nnc(SCCC(=O)O)n2-c2ccccc2)c1	8	-1	30%	50µM*
CCOC(=O)C1=C(O)CSC1=Nc1ccccc1	-1	3	12%	4%
Cc1ccc(-n2c(=S)[nH]c3c(oc4ccccc43)c2=O)cc1	2	6	?	-9%
CCCC(=O)NC(=S)Nc1ccc(N2CCN(C(=O)c3cccs3)CC2)cc1	8	3	16µM*	11%
CC(c1ccccc1)C1C(C#N)=C(N)SC(N)=C1C#N (stereo not given)	0	-17	-6%	22µM*
O=C(O)c1ccc(CSc2nc(-c3ccccc3)cc(C(F)(F)F)n2)cc1	20	6	-1%	-4%
COCCCn1c(=O)c2ccccc2n(CC(=O)Nc2ccc3c(c2)OCCO3)c1=O	1	26	0%	0%
Cc1[nH]n(S(=O)(=O)Cc2ccccc2)c(=O)c1N=Nc1ccccc1Cl	6	-89*	?	11%
Cc1ccc(N2CCN(C(=S)c3ccc(-c4ccccc4[N+](=O)[O-])o3)CC2)cc1	-2	-2	-25%	18µM*
CC(OC(=O)CCN1C(=O)C2CC=CCC2C1=O)C(=O)c1ccc(F)cc1 (stereo not given)	.	-5	-2%	.
SMILES	FBPA coupling cs	Giardia kill	ELG1 DNA repair	Sfp PPTase inh
COc1ccccc1N(CC(=O)Nc1ccc2c(c1)OCCO2)S(=O)(=O)c1ccc(C)cc1	0	-9	-22%	15%
COc1ccc(-n2cc(-c3ccc(OC)c(OC)c3)[nH]c2=S)cc1	0	-8	20%	45µM*
NS(=O)(=O)c1ccc(Oc2ccc(S(N)(=O)=O)cc2)cc1	0	-11	-9%	22%
O=C(N/N=C/c1ccc([N+](=O)[O-])s1)c1ccncc1	1	?	?	-2%
COc1ccccc1NC(=S)N(CCCN(C)C)Cc1cc2cc3c(cc2[nH]c1=O)OCO3	-1	31	8%	11%
Cc1ccc(-n2nc3c(=O)n(CC(=O)NC(C)CCc4ccccc4)nc(C)c3c2C)cc1 (stereo not given)	1	-6	0.65µM*	17%
Cc1ccc(OCC(=O)N/N=C/C=C/c2ccco2)c(Br)c1	0	-17	0%	50µM*
CC(=O)c1cccc(NC(=O)c2ccc([N+](=O)[O-])o2)c1	.	-88*	.	.
CC(=O)Nc1ccc(NS(=O)(=O)c2ccc(C)cc2)c([N+](=O)[O-])c1	2	-99*	-16%	-2%
CCC(C)(C)n1nnnc1C(c1ccc2ncccc2c1)N1CCN(c2ccc(O)cc2)CC1 (stereo not given)	-6	-24	?	20µM*
COC(=O)c1c(-c2ccc(Br)cc2)csc1NC(=O)Cc1ccc(OC)c(OC)c1	-7	-3	18µM*	-5%
